{"source": "PubChem BioAssay (EPA / NIEHS)", "note": "Values joined by “and” are separate entries in the source; they are usually repeats but may differ in a detail not shown here. Equal entries are not always repeated. Some structures have more than one record in an assay (separate samples or runs), and their calls can disagree. Active and inactive are the calls of the source. The calls were made as follows: active = hit-call score of the fitted dose curve at least 0.9, where 1 is the maximum; inactive = score below 0.9.", "data": [{"read-out": "Interferon-inducible T-cell alpha chemoattractant (ITAC), CXCL11 (gene 6373)", "experiment": "BSK_BE3C_ITAC: BioMAP Diversity Plus: BE3C Assay for Interferon-inducible T-cell alpha chemoattractant (ITAC) Biomarker Activity (AID 2284279)", "settings": "primary human bronchial epithelial cells", "protocol": "BSK_BE3C is a cell-based, multiplexed-readout assay that uses bronchial epithelial cell, a human lung primary cell, with measurements taken at 24 hours after chemical dosing in a 96-well plate.BSK_BE3C_ITAC is an assay component measured in the BSK_BE3C assay. It measures I-TAC antibody related to regulation of gene expression using ELISA technology.Data from the assay component BSK_BE3C_ITAC was analyzed at the endpoint, BSK_BE3C_ITAC, in the positive analysis fitting direction relative to DMSO as the negative control and baseline of activity. Using a type of binding reporter, gain or loss-of-signal activity can be used to understand protein changes. To generalize the intended target to other relatable targets, this assay endpoint is annotated to the 'cytokine' intended target family, where the subfamily is 'chemotactic factor'.\nThe levels of cell surface (or secreted, indicated by the prefix \"s\") biomarker endpoints were measured by ELISA. Overt cytotoxicity to cells in confluent adherent cultures (all systems other than the BT system) was assessed by measuring total protein levels using sulforhodamine B (SRB) staining in parallel cultures at the time of biomarker measurements, indicated as SRB endpoints. For proliferation assays for adherent cell types, individual cell types are cultured at sub-confluence and relative cell numbers quantified by SRB staining at time points optimized for each system (48 h: 3C and CASM3C systems; 72 h: BT and HDF3CGF systems; 96 h: SAg system). SRB was performed by staining cells with 0.1% SRB after fixation with 10% TCA and reading wells at 560 nm.Viability and proliferation of PBMC (T cells) was quantified by Alamar Blue reduction for the SAg and BT systems. For PBMC viability (referred to as PBMC Cytotoxicity within the assay endpoint names), cells were plated (75,000/well in a 96-well plate) and then chemical samples added for 1 h before addition of activators, SEB and TSST-1 (20 ng/mL final concentration each). Cells were incubated for 90 h. Then, Alamar Blue (20 uL/well) (Invitrogen, Cat DAL1100) was added for 6 h, and the plates were read with a fluorescence microplate reader at 546/580 nm (excitation/emission). For PBMC proliferation, cells were plated and activated as above but incubated for only 16 h prior to addition of Alamar Blue. Plates were read after 6 h.", "values": [{"smiles": "O=C(O)C(F)(F)C(F)(F)C(F)(F)C(F)(F)C(F)(F)C(F)(F)C(F)(F)C(F)(F)C(F)(F)C(F)(F)C(F)(F)C(F)(F)F", "outcome": "inactive"}, {"smiles": "FC(F)(F)C(F)(F)C(F)(F)C(F)(F)C(F)(F)C(F)(F)C(F)(F)C(F)(F)F", "outcome": "inactive"}, {"smiles": "O=S(=O)(O)C(F)(F)C(F)(F)C(F)(F)C(F)(F)C(F)(F)C(F)(F)C(F)(F)F", "outcome": "inactive"}, {"smiles": "Cc1ccc(S(=O)(=O)OCC(F)(F)C(F)(F)C(F)(F)C(F)(F)C(F)(F)C(F)F)cc1", "outcome": "inactive"}, {"smiles": "OCCCC(F)(F)C(F)(F)C(F)(F)F", "outcome": "inactive"}, {"smiles": "O=C(O)C(F)(F)C(F)(F)C(F)(F)C(F)(F)C(F)(F)C(F)(F)C(F)(F)C(F)(F)C(F)(F)C(F)F", "AC50": "9.92 µM (active) and 11.3 µM (active)"}, {"smiles": "CC(C)(C)C(=O)CC(=O)C(F)(F)C(F)(F)C(F)(F)F", "outcome": "inactive"}, {"smiles": "FC(F)(F)C(F)(F)C(F)(F)C(F)(F)C(F)(F)C(F)(F)CCS", "outcome": "inactive"}, {"smiles": "FC(F)(F)C(F)(F)C(F)(F)C(F)(F)C(F)(F)C(F)(F)C(F)(F)Br", "outcome": "inactive"}, {"smiles": "FC(F)(F)C(F)(F)C(F)(F)N(C(F)(F)C(F)(F)C(F)(F)F)C(F)(F)C(F)(F)C(F)(F)F", "outcome": "inactive"}, {"smiles": "NC(=O)C(F)(F)C(F)(F)C(F)(F)C(F)(F)F", "outcome": "inactive"}, {"smiles": "OCC(F)(F)C(F)(F)C(F)(F)C(F)(F)C(F)(F)C(F)F", "outcome": "inactive"}, {"smiles": "FC(F)(F)C(F)(F)C(F)(F)C(F)(F)C(F)(F)CCI", "outcome": "inactive"}, {"smiles": "OCC(F)(F)C(F)(F)C(F)(F)C(F)F", "outcome": "inactive"}, {"smiles": "O=P(O)(O)OCCC(F)(F)C(F)(F)C(F)(F)C(F)(F)C(F)(F)C(F)(F)F", "outcome": "inactive"}, {"smiles": "FC(F)(F)C(F)(F)C(F)(F)C(F)(F)CCI", "outcome": "inactive"}, {"smiles": "FC(F)(F)C(F)(F)CNCC(F)(F)C(F)(F)F", "outcome": "inactive"}, {"smiles": "O=S(=O)(OCCOC(F)(F)F)C(F)(F)F", "outcome": "inactive"}, {"smiles": "OCC(F)(F)C(F)(F)C(F)(F)C(F)(F)C(F)(F)C(F)(F)F", "outcome": "inactive"}, {"smiles": "OCCCC(F)(F)C(F)(F)C(F)(F)C(F)(F)C(F)(F)C(F)(F)C(F)(F)F", "AC50": "45.9 µM (active) and 46.9 µM (active)"}, {"smiles": "FC(F)(F)C(F)(F)C(F)(F)C(F)(F)C(F)(F)C(F)(F)CC1CO1", "note": "(stereo not given)", "outcome": "inactive"}, {"smiles": "O=C(O)C(F)(F)C(F)(F)C(F)(F)C(F)(F)C(F)(F)C(F)(F)C(F)(F)C(F)(F)C(F)(F)C(F)(F)C(F)(F)C(F)(F)C(F)(F)F", "AC50": "25.9 nM (active)", "outcome": "inactive"}, {"smiles": "C=C(C)C(=O)OCC(F)(F)C(F)(F)C(F)(F)F", "outcome": "inactive"}, {"smiles": "OCC(F)(F)C(F)(F)C(F)(F)F", "outcome": "inactive"}, {"smiles": "C=C(C)C(=O)OCCC(F)(F)C(F)(F)C(F)(F)C(F)(F)C(F)(C(F)(F)F)C(F)(F)F", "outcome": "inactive"}, {"smiles": "CCCCCCCCC(F)(F)C(F)(F)C(F)(F)C(F)(F)C(F)(F)C(F)(F)F", "outcome": "inactive"}, {"smiles": "FC(F)(I)C(F)(F)C(F)(F)C(F)(F)I", "AC50": "46.2 µM (active) and 51.9 µM (active) and 49.2 µM (active)"}, {"smiles": "CCCCCCOC(=O)c1ccccc1O", "outcome": "inactive"}, {"smiles": "O=C(O)C(F)(OC(F)(F)C(F)(OC(F)(F)C(F)(OC(F)(F)C(F)(F)C(F)(F)F)C(F)(F)F)C(F)(F)F)C(F)(F)F", "note": "(stereo not given)", "outcome": "inactive"}, {"smiles": "C=CC(=O)OCC(F)(F)C(F)(F)C(F)(F)C(F)(F)C(F)(F)C(F)(F)C(F)(F)F", "outcome": "inactive"}, {"smiles": "C=CC(F)(F)C(F)(F)C(F)(F)C(F)(F)C(F)(F)C(F)(F)C(F)(F)C(F)(F)F", "outcome": "inactive"}, {"smiles": "C=C(C)C(=O)OCC(F)(F)C(F)(F)C(F)(F)C(F)(F)C(F)(F)C(F)(F)C(F)(F)F", "outcome": "inactive"}, {"smiles": "O=C(O)C(F)(F)C(F)(F)C(F)(F)C(F)(F)F", "outcome": "inactive"}, {"smiles": "FC(F)(F)C(F)(F)C(F)(F)C(F)(F)C(F)(F)C(F)(F)C(F)(F)C(F)(F)CCS", "outcome": "inactive"}, {"smiles": "O=C(O)C(F)(F)C(F)(F)OC(F)(F)F", "outcome": "inactive"}, {"smiles": "O=C(O)C(F)(F)C(F)(F)C(F)F", "outcome": "inactive"}, {"smiles": "O=C(O)C(F)(F)C(F)(F)C(F)(F)C(F)(F)C(F)(F)C(F)(F)C(F)(F)C(F)(F)Cl", "AC50": "40.8 µM (active) and 23.3 µM (active)"}, {"smiles": "COC(=O)CCC(F)(F)C(F)(F)C(F)(F)C(F)(F)F", "outcome": "inactive"}, {"smiles": "FC(F)(Br)C(F)(F)C(F)(F)C(F)(F)C(F)(F)C(F)(F)Br", "outcome": "inactive"}]}]}
